# In PubChem BioAssay (Tox21):
# “And” between values parts separate entries of the source, which are not always exact repeats. Equal values may be shown once. Records with an inconclusive call do not appear. Entries that show only a call come without a potency. The source holds several records for some structures; these can differ, active in one and inactive in another. The source made the active and inactive calls. Unless noted, calls come from the whole dose curve; as a rule, active = well fitted curve in the direction sought with a large enough effect in the repeat runs; inconclusive = weak or mixed curves; inactive = no such curve, though single readings can be large; an effect the other way counts as inactive or inconclusive.
# Legend:
# [1] = qHTS assay to identify small molecule agonists of the estrogen receptor alpha (ER-alpha) signaling pathway in the presence of an antagonist - cell viability counter screen (AID 1259386);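 note: cells exposed to compounds for 22 h at 37 °C before the viability read; nearly all actives have a fitted effect of over 30% in size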; note: potency is the fitted concentration of half-maximal effect
# Method in brief: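 Using estrogen-depleted VM7Luc4E2 cells, the 15-concentration compound series was applied together with 10.0nM ICI-182,780 and incubated 22hr at 37C/5% CO2. Cell viability was then scored by CellTiter-Fluor.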
# [2] = molecular target: Progesterone receptor (Homo sapiens) (UniProt P06401); assay: qHTS assay to identify small molecule agonists of the progesterone receptor (PR) signaling pathway (AID 1346784; calls by dose curve; note: nearly all actives have a fitted effect of over 30% in size)
# Chain of Progesterone receptor (Homo sapiens) (P06401 whole entry, looked up): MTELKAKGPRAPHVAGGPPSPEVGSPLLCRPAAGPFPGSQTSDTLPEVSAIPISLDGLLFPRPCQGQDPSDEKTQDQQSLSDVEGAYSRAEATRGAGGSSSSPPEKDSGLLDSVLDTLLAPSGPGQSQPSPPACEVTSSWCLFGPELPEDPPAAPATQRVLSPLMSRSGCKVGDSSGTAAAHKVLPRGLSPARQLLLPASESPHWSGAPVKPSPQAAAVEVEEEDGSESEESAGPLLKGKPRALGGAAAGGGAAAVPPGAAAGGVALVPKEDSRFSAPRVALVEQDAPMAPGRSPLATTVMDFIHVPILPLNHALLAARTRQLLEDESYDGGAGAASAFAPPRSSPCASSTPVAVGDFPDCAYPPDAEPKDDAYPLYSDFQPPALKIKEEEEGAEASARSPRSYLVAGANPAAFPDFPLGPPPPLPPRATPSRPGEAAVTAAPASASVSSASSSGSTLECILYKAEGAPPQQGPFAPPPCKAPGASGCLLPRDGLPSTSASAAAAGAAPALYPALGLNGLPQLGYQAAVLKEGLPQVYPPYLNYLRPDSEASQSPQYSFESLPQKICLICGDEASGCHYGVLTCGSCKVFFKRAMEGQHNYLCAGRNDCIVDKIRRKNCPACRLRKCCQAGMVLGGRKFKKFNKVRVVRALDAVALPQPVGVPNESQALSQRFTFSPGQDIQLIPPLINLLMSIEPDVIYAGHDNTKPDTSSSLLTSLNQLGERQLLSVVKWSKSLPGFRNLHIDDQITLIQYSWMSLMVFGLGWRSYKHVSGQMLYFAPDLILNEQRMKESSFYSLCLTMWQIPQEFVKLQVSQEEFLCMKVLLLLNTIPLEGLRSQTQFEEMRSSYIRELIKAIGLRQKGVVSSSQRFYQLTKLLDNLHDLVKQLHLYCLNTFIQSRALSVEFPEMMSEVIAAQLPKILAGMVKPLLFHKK
# Method in brief: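 Fluorescence from LiveBLAzer B/G FRET substrate cleavage (2 hr, RT) reported PR activation in PR-UAS-bla HEK 293T cells treated 16 hr at 37C/5% CO2 with compounds; medium contained 2% charcoal-stripped FBS.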
# [3] = molecular target: Progesterone receptor (Homo sapiens) (UniProt P06401); assay: qHTS assay to identify small molecule antagonists of the progesterone receptor (PR) signaling pathway (AID 1346795; active = well fitted inhibition curve with a large enough effect in the signal ratio in the repeat runs, not every such curve was filed as active; the % refers to the signal ratio; note: potency is the fitted concentration of half-maximal effect)
# Method in brief: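 Fluorescence intensity measured 2 hr after adding beta-lactamase FRET substrate to PR-UAS-bla HEK293T cells that had been co-treated 16 hr with compound and 1 nM R5020 (final concentration) in 2% charcoal-stripped FBS.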
# [4] = qHTS assay to identify small molecule antagonists of the progesterone receptor (PR) signaling pathway - cell viability counter screen (AID 1346798); note: series mostly up to about 92 µM; nearly all actives have a fitted effect of over 50% in size
# Method in brief: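 CellTiter-Glo luminescence; PR-UAS-bla HEK293T, 3,000 cells/well; compound + R5020, 16 hr, 37C/5% CO2; 30 min RT before read.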
# [5] = qHTS assay to identify small molecule agonists of the progesterone receptor (PR) signaling pathway - cell viability counter screen (AID 1346799; calls by dose curve; note: nearly all actives have a fitted effect of over 45% in size)
# Method in brief: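 In parallel with the beta-lactamase readout, cytotoxicity toward PR-UAS-bla HEK293T cells was measured by CellTiter-Glo luminescence following 16 hr compound incubation in 2% charcoal-stripped FBS medium.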
# [6] = qHTS assay to identify small molecule antagonists of the TGF-beta/Smad signaling pathway - cell viability counter screen (AID 1346824); note: nearly all actives have a fitted effect of over 50% in size
# Method in brief: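 SBE-bla HEK 293T cells, incubated overnight, then compound plus 0.25 ng/mL TGF-beta1 (stock added) for 5 hr at 37 C. Viability was read in the same wells by CellTiter-Glo luminescence after 30 min at room temperature.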
# [7] = qHTS assay to identify small molecule agonists of the TGF-beta/Smad signaling pathway - cell viability counter screen (AID 1346829); note: top concentration of the series differs between compounds; nearly all actives have a fitted effect of over 45% in size
# Method in brief: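 Luminescence from CellTiter-Glo, read after a 30 min room-temperature incubation, gives cell viability of SBE-bla HEK 293T cells treated 5 hr with compounds at 37 C.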
# [8] = qHTS assay to identify small molecule agonists of the TGF-beta/Smad signaling pathway (AID 1346859; active = well fitted activation curve with a large enough effect in the signal ratio in the repeat runs, not every such curve was filed as active; the % refers to the signal ratio; note: series mostly up to about 77 µM)
# Method in brief: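 After overnight seeding, SBE-bla HEK 293T cells are dosed with compounds in DMSO and kept 5 hr at 37 C, 5% CO2. LiveBLAzer-type FRET substrate is then applied for 2 hr at room temperature.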
# [9] = Human pregnane X receptor (PXR) small molecule agonists, qHTS cell viability counter screen (AID 1346977); note: nearly all actives have a fitted effect of over 50% in size; note: potency is the fitted concentration of half-maximal effect
# Method in brief: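 Viability counter screen: CellTiter-Fluor signal in PXR-Luc HepG2 cells, 24hr compound exposure, 37C, 5% CO2.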
# [10] = Caspase-3/7 induction in HepG2 cells by small molecules, qHTS assay (AID 1346978); note: nearly all actives have a fitted effect of over 15% in size
# Method in brief: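 Wild-type HepG2 cells, 2,000/well, settled 5 hr at 37 C and 5% CO2, then compound-treated for 17 hr; caspase-3/7 activity read by luminescent Caspase-Glo 3/7 after 30 min at room temperature.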
# [11] = Caspase-3/7 induction in CHO-K1 cells by small molecules, qHTS assay (AID 1346980); note: nearly all actives have a fitted effect of over 15% in size
# Method in brief: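 Wild-type CHO-K1 cells exposed to compounds for 17hr at 37 C, 5% CO2. Caspase-3/7 activity then measured by Caspase-Glo 3/7 luminescence after 30min at room temperature.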
# [12] = Caspase-3/7 induction in HepG2 cells by small molecules, qHTS cell viability counter screen (AID 1346981); note: nearly all actives have a fitted effect of over 30% in size; note: potency is the fitted concentration of half-maximal effect
# Method in brief: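 After a 5-hr attachment period at 37 C and 5% CO2, wild-type HepG2 cells received compounds in DMSO. Sixteen hours later CellTiter-Fluor was dispensed and the fluorescent signal quantified after a further hour.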
# [13] = molecular target: Nuclear receptor subfamily 1 group I member 2 (Homo sapiens) (UniProt O75469); assay: Human pregnane X receptor (PXR) small molecule agonists, qHTS assay (AID 1346982); note: nearly all actives have a fitted effect of over 35% in size; note: potency is the fitted concentration of half-maximal effect
# Chain of Nuclear receptor subfamily 1 group I member 2 (Homo sapiens) (O75469 whole entry, looked up): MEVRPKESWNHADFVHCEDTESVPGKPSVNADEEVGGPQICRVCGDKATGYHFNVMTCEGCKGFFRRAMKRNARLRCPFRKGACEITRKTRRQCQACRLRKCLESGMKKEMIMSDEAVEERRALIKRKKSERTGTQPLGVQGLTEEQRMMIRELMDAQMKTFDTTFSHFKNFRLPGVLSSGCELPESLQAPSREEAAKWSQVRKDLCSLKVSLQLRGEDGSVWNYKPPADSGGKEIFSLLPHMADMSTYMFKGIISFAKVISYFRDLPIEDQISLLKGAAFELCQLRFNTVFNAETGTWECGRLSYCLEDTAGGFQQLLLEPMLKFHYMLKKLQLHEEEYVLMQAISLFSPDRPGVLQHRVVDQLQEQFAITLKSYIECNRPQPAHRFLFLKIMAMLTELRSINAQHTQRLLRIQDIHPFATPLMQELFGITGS
# Method in brief: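 Tox21 qHTS; PXR-Luc HepG2; compounds pinned from DMSO; 24 hr, 37 C; ONE-Glo luciferase detection, 30 min room temperature.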
# [14] = Caspase-3/7 induction in CHO-K1 cells by small molecules, qHTS cell viability counter screen (AID 1346979); note: nearly all actives have a fitted effect of over 35% in size; note: potency is the fitted concentration of half-maximal effect
# Method in brief: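 Viability readout by fluorescence (CellTiter-Fluor) on wild-type CHO-K1 cells exposed for 16hr at 37C and 5% CO2 to compounds delivered in DMSO; reagent incubated 1hr before reading.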
# [15] = molecular target: Nuclear receptor subfamily 1 group I member 2 (Homo sapiens) (UniProt O75469); assay: CYP3A4 induction through human pregnane X receptor (PXR) by small molecules, qHTS assay (AID 1346984); note: nearly all actives have a fitted effect of over 40% in size
# Method in brief: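 Cells (DPX-2; HepG2 with PXR element plus CYP3A4-promoter luciferase) settled 5hr, then were treated 24hr at 37C. A 3hr, 3uM-final Luciferin-IPA step preceded luminescence measurement with One-Glo.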
# [16] = molecular target: Nuclear receptor subfamily 1 group I member 2 (Homo sapiens) (UniProt O75469); assay: Human pregnane X receptor (PXR) activation by small molecules, qHTS assay (AID 1346985); note: nearly all actives have a fitted effect of over 40% in size; note: potency is the fitted concentration of half-maximal effect
# Method in brief: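 DPX-2 cells (HepG2 co-transfected with a PXR response element and a CYP3A4-promoter luciferase construct) were seeded at 2,000 per well, rested 5 hr at 37C, then exposed to DMSO-dissolved compounds for 24 hr. Activation was read as luciferase luminescence.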
# [17] = molecular target: Thyrotropin-releasing hormone receptor (Homo sapiens) (UniProt P34981); assay: qHTS assay to identify small molecule antagonists of the thyrotropin-releasing hormone receptor (TRHR) signaling pathway (AID 1346877; active = well fitted inhibition curve with a large enough effect in the repeat runs, not every such curve was filed as active; note: series mostly up to about 51 µM)
# Chain of Thyrotropin-releasing hormone receptor (Homo sapiens) (P34981 whole entry, looked up): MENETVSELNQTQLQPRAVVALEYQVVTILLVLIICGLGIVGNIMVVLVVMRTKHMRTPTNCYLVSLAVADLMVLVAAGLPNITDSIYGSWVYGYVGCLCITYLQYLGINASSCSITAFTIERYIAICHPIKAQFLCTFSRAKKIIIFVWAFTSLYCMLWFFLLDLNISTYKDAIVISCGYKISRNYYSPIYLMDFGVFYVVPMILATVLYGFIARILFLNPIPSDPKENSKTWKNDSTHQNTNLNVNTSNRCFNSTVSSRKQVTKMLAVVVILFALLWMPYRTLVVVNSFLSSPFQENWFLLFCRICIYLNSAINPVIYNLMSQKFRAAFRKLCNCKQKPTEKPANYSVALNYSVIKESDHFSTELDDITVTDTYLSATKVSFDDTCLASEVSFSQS
# Method in brief: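 Calcium signal in dye-loaded TRHR/HEK293 cells; compounds added 5 min before TRH (1 nM final); fluorescence monitored 3 min at 1 s steps.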
# [18] = molecular target: Thyrotropin-releasing hormone receptor (Homo sapiens) (UniProt P34981); assay: qHTS assay to identify small molecule agonists of the thyrotropin-releasing hormone receptor (TRHR) signaling pathway (AID 1346891; calls by dose curve;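 note: HEK293 cells expressing TRHR with calcium dye readout; series mostly up to about 58 µM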)
# Method in brief: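 Compounds were tested as agonists at 15 concentrations, in triplicate, on TRHR-Hek293 cells; calcium-sensitive dye fluorescence was recorded for 3 min following addition.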
# [19] = molecular target: Thyrotropin receptor (Homo sapiens) (UniProt P16473); assay: qHTS assay to identify small molecule antagonists of the thyroid stimulating hormone receptor (TSHR) signaling pathway (AID 1259385; calls by dose curve; note: nearly all actives have a fitted effect of over 20% in size)
# Chain of Thyrotropin receptor (Homo sapiens) (P16473 whole entry, looked up): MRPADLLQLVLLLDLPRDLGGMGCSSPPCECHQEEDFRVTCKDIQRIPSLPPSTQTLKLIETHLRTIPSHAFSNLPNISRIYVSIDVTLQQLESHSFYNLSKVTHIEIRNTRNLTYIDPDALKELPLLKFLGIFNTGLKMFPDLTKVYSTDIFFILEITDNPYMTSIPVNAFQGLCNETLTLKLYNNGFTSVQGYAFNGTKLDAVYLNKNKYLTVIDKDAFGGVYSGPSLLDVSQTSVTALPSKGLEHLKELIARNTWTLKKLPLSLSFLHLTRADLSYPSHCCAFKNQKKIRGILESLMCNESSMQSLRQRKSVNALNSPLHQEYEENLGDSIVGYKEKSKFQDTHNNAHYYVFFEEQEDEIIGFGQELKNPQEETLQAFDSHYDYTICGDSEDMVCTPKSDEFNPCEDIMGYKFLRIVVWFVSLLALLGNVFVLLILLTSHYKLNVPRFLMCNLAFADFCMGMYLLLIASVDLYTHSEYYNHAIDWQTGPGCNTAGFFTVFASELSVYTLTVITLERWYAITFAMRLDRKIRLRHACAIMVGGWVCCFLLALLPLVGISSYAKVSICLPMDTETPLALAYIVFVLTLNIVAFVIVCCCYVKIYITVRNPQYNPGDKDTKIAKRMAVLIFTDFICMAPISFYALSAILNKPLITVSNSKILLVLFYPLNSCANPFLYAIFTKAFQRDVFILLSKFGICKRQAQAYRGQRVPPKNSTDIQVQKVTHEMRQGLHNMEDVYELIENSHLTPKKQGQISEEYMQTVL
# Method in brief: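 TSHR-HEK293 cells (800/well) plated 18 h, then compounds with Ro20-1724 and TSH at 1.5 ng/mL final, 30 min at room temperature. cAMP quantified by HTRF (cAMP-d2/anti-cAMP-cryptate, 1 h); 15 concentrations in triplicate.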
# [20] = molecular target: Nuclear receptor subfamily 1 group I member 2 (Rattus norvegicus) (UniProt Q9R1A7); assay: Rat pregnane X receptor (rPXR) activation by small molecules, qHTS assay (AID 1346983); conditions: rPXR luciferase reporter cells, One-Glo luminescence, 24 h; max activation: stronger effect = higher value; note: nearly all actives have a fitted effect of over 20% in size
# Chain of Nuclear receptor subfamily 1 group I member 2 (Rattus norvegicus) (Q9R1A7 whole entry, looked up): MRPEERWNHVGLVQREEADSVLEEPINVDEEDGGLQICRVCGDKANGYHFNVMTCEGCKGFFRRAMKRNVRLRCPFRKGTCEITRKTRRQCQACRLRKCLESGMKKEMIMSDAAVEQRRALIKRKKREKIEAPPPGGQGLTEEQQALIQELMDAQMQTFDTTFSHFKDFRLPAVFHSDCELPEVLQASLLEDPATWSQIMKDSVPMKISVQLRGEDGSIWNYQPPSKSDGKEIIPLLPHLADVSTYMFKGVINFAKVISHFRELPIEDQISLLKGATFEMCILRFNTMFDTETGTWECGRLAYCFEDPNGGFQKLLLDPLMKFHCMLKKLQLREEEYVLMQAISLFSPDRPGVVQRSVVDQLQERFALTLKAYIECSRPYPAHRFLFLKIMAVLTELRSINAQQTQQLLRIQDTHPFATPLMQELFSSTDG
# Method in brief: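 Cell-based rPXR activation assay: rPXR cells, 2,000 per well, rested 5hr at 37 C, then exposed to compounds in DMSO for 24 hr at 37 C. Luciferase activity read by One-Glo luminescence after 30 min at room temperature.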
Structure (SMILES),Potency [1],Potency [2],Potency [3],Potency [4],outcome [5],Potency [6],Potency [7],outcome [8],Potency [9],outcome [10],outcome [11],Potency [12],Potency [13],Potency [14],Potency [15],Potency [16],outcome [17],outcome [18],outcome [19],max activation [20]
Cc1cc(Cl)ccc1OC(C)C(=O)O (configuration not stated),inactive,inactive,inactive,inactive,inactive,inactive,inactive,inactive,inactive,inactive,inactive,inactive,inactive,,,,,,,
CCCCCCCCCCCCCCCCCC(=O)O,,inactive,10.8 µM (active) and inactive,inactive,inactive,inactive,inactive,inactive,inactive,inactive,inactive,inactive,30.4 µM (active) and inactive,inactive,inactive,inactive,,,,
Nc1ccc(N)cc1,54.7 µM (active) and 54.5 µM (active),inactive,inactive,inactive,inactive,inactive,inactive,inactive,54.5 µM (active) and inactive,inactive,inactive,54.5 µM (active) and inactive,54.5 µM (active) [middle of 4 runs],,,25.1 µM (active),inactive,inactive,,
Cc1cccc(C)c1NC(=O)CN1CCCC1=O,,inactive,inactive,inactive,inactive,inactive,inactive,inactive,inactive,inactive,inactive,inactive,inactive,inactive,,,inactive,,,
Nc1ncc([N+](=O)[O-])s1,,inactive,inactive,inactive,inactive,inactive,inactive,inactive,inactive,inactive,inactive,54.9 µM (active) and inactive,inactive,30.9 µM (active) and inactive,,,,,inactive,
CCSC(=O)N1CCCCCC1,,inactive,inactive,inactive,,inactive,inactive,inactive,inactive,inactive,inactive,inactive,inactive,inactive,,,,,inactive,
CNc1cnn(-c2cccc(C(F)(F)F)c2)c(=O)c1Cl,,inactive,inactive,inactive,inactive,inactive,inactive,inactive,inactive,inactive,inactive,inactive,46.8 µM (active) and 34.4 µM (active),inactive,,,inactive,,,
COC(=O)Nc1cccc(OC(=O)Nc2cccc(C)c2)c1,inactive,inactive,inactive,inactive,inactive,inactive,inactive,inactive,inactive,inactive,inactive,inactive,10.9 µM (active),inactive,,,,,,
OCC(O)CCl (configuration not stated),,,,inactive,inactive,inactive,inactive,inactive,inactive,inactive,inactive,inactive,inactive,inactive,,,,,inactive,
NNc1ccccc1,,inactive,inactive,inactive,inactive,inactive,inactive,inactive,inactive,inactive,inactive,inactive,61 µM (active) and inactive,,,inactive,,,inactive,-1.33% (inactive)
Oc1c(Br)cc(Br)cc1Br,,inactive,,inactive,,inactive,inactive,inactive,inactive,inactive,inactive,inactive,68.7 µM (active) and 61.1 µM (active) and inactive,inactive,inactive,inactive,inactive,inactive,inactive,-2.81% (inactive)
